Assay outcomes (PubChem)
RmlCD inh 1536 = inhibitors of Mycobacterium tuberculosis RmlC and RmlD coupled enzymes. P9WH09+P9WH11. RmlC+RmlD coupled enzyme assay, percent inhibition; primary screen in compound mixtures. inhibition, % at 3.6 µM. 0.03% of 160,000 active; in the data active = inhibition mostly above about 34%, no sharp cut-off
Target sequence (P9WH09 whole entry, looked up): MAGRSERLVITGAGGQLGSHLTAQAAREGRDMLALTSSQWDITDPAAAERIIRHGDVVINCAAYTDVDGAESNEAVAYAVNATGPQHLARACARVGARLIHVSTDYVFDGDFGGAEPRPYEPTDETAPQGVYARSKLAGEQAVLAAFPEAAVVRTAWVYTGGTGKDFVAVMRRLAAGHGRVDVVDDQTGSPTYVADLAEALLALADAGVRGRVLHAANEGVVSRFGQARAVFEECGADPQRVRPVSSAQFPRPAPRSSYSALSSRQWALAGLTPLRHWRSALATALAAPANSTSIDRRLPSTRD
Target sequence (P9WH11 whole entry, looked up): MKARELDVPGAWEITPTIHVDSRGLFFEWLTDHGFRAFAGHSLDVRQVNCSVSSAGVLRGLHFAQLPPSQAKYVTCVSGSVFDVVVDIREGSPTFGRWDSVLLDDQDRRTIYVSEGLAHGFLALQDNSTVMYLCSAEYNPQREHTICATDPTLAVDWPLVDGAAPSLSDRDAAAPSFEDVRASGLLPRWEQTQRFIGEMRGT
DUSP3 inh = blocks human VHR1 dual specificity phosphatase | 0.52% of 290,000 active | inhibition, % at 13.3 µM | P51452 | recombinant VHR phosphatase, pNPP absorbance; in the data active = inhibition above about 50%
Numbers without * were called inactive; ? = inconclusive; / = no result shown; ! = not active in a repeat. Compounds with a hit are over-represented: about 0.54% of the library has one in this group of screens.

SMILES	RmlCD inh 1536	DUSP3 inh
Cc1ccc(C(=O)/C=C/c2ccc3c(c2)OCO3)o1	-4	-4
CN(C)c1ccc(C(CNC(=O)c2cccs2)N(C)C)cc1 (stereo not drawn)	/	3
O=C(NCc1ccco1)Nc1ccc([N+](=O)[O-])cc1	-1	-8
Cc1[nH]n(-c2ccc([N+](=O)[O-])cc2)c(=O)c1C=NCCc1c[nH]c2ccccc12	/	55*
O=C(c1cnc2c(c1)COc1ccc(Cl)cc1-2)c1ccccc1O	/	50*
CC(C)(C)NS(=O)(=O)c1ccc(CCC(=O)Nc2ccc3c(c2)OCO3)cc1	?	15
Cc1cnc(C(=O)OCc2ccc(COC(=O)c3cnc(C)cn3)cc2)cn1	7	17
O=C(Cc1ccc2c(c1)OCCO2)N1CCN(S(=O)(=O)c2cccc(C(F)(F)F)c2)CC1	1	24
CC(C)(C)c1ccc(C(=O)NNC(=O)c2cccc(Br)c2)cc1	11	-7
Cc1ccc(S(=O)(=O)/N=C(/Nc2cccc(O)c2)c2ccccc2)cc1	/	-8
O=C1NN(c2cccc(Br)c2)C(=O)/C1=C/c1ccc(-c2cc([N+](=O)[O-])ccc2O)o1	3	91*
CCOC(=O)C1=C(C)NC(SCC(=O)Nc2cc(C)on2)=C(C#N)C1c1cccs1 (stereo not drawn)	/	8
NC(=O)c1cc(S(=O)(=O)N2CCN(c3ccc([N+](=O)[O-])cc3)CC2)cs1	/	1
OC(CNCCc1ccc(C(F)(F)F)cc1)COC(c1ccccc1)c1ccccc1 (stereo not drawn)	/	18
Cc1cnc(C(=O)OCc2ccc(Br)cc2F)cn1	/	58*
Cc1ccc(C(C)NC(=O)c2ccco2)cc1C (stereo not drawn)	6	-6
C1CNCCNCCCNCCNC1	/	28
CCOC(=O)N1CCN(Cc2cccs2)CC1	-10	-1
COc1cccc(C(c2nnnn2Cc2ccc(F)cc2)N2CCC(C(N)=O)CC2)c1OC (stereo not drawn)	-4	18
COc1ccc(CC(NC(C)=O)C(=O)NC2CCN(C(=O)c3cccc(Cl)c3)CC2)cc1OC (stereo not drawn)	/	53*
Cc1cc(C)cc(N(CC(=O)NC2CCCC2)C(=O)CCC(=O)Nc2nc(C)cs2)c1	/	18
Cc1cc(C)n(-c2ccc(Cl)c(C(=O)O)c2)n1	-10	22
Cc1nc(S(=O)(=O)c2ccc(Cl)cc2)c(N(C)C)o1	/	53*
O=C1c2ccc3c4c(ccc(c24)C(=O)N1Cc1cccnc1)C(=O)N(Cc1cccnc1)C3=O	/	26
CC(=O)c1ccc(C(=O)N2CCC(CO)(Cc3cccc(C(F)(F)F)c3)CC2)cc1	2	53*
SMILES	RmlCD inh 1536	DUSP3 inh
O=C(CN1CCN(c2ccccc2)CC1)Nc1c(C(=O)C2CC2)oc2ccccc12	/	26
COc1cc([N+](=O)[O-])ccc1NC(=O)NCCCN1CCCC1=O	/	10
O=C(c1ccc(Cl)cc1)N1CCc2ccccc21	/	56*
COc1ccc(-n2ccc(=O)c(C(=O)Nc3ccc(S(=O)(=O)Nc4nccs4)cc3)n2)cc1	/	58*
CSc1ccc(C(=O)C2CCCN(C(=O)Cn3cnnn3)C2)cc1 (stereo not drawn)	/	6
CCCCCCC(=O)Nc1cc2c(C)cc(=O)oc2cc1C	10	4
Cc1sc2nc[nH]c(=O)c2c1-c1ccc(F)cc1	/	21
O=C(COC(=O)/C=C/c1ccccc1[N+](=O)[O-])NCC(F)(F)F	8	4
COCCCn1c(=O)c2ccccc2n(CC(=O)NC2CCCCC2)c1=O	/	26
O=C(c1ccc(F)cc1)N1CCC2(CC1)NCCc1[nH]cnc12	/	56*
CCOC(=O)/C(C#N)=C/Nc1cc(OC)ccc1OC	12	-12
Cc1ccc(O)c(NC(=O)c2cc([N+](=O)[O-])ccc2Cl)c1	10	52*
COc1ccc(OC)c(CNC(=O)C2CCCN(S(=O)(=O)N3CCC(C)CC3)C2)c1 (stereo not drawn)	/	4
Cc1cc([N+](=O)[O-])nn1CC(=O)NC(C)c1ccccc1 (stereo not drawn)	/	-6
CCCCCCSc1nsc(NC(=O)CC(C)C)n1	-4	-17
CCCCCCn1c(Br)nc2c1c(=O)n(C)c(=O)n2C	4	3
Cc1cccn2c(=O)c(C=Nc3ccccc3)c(NCCO)nc12	55*	13
COC(=O)c1nc(N)sc1C(C)C	4	53*
COC(=O)c1cc(=O)c2cccc(OC)c2[nH]1	62*	31
CC(=O)Nc1c2c(nn1-c1ccccc1C)CSC2	/	58*
O=C(CCC1CCCN(C(=O)c2ccccc2Cl)C1)N1CCN(c2ccccn2)CC1 (stereo not drawn)	/	52*
C=CCc1cccc2cc(C(=O)Nc3ccc(CC(=O)O)cc3)c(=O)oc12	-14	52*
Cc1c(C(=O)N2CCCC2)oc2c1-c1nn(CC(=O)NCCCN3CCCCC3C)cc1CC2 (stereo not drawn)	/	56*
CCn1cc(C(=O)OCC(=O)c2ccc(Cl)cc2)c(=O)c2ccc(C)nc21	3	-1
CCN(CC)S(=O)(=O)c1ccc(-n2cnc3cc(C)c(C)cc32)nc1	/	31
SMILES	RmlCD inh 1536	DUSP3 inh
OCC1(CCc2ccccc2)CCN(C/C=C/c2ccccc2)CC1	/	56*
Cc1cccc2cc(CN(CC3CCCO3)C(=O)c3cccnc3)c3nnnn3c12 (stereo not drawn)	36	21
COCCn1nnnc1CN(CCc1ccc(OC)c(OC)c1)Cc1cc2ccc(C)cc2[nH]c1=O	6	52*
O=C(NC(=S)Nc1cccc(S(=O)(=O)NC2=NCCC2)c1)c1cc(-c2ccco2)nc2ccccc12	13	19
Cc1c(C(=O)NC2CCOC2)oc2c(F)cccc12 (stereo not drawn)	/	53*
O=C(c1cccc(-c2ccccc2)c1)N1CC[C@@H](N2CCC(O)CC2)[C@H](O)C1	/	51*
CCC1Oc2ccc(C)cc2N(CC(=O)NCCCN2CCCCC2CC)C1=O (stereo not drawn)	-6	-5
CCN(CC)S(=O)(=O)c1ccc2c(c1)nc(CCC(=O)Nc1ccccc1Cc1ccccc1)n2CC	-8	23
CCN(CC)S(=O)(=O)c1ccc(NC(=O)COc2c(OC)cccc2OC)cc1	4	56*
COc1ccccc1CNC(=S)Nc1ccc2nc(N3CCN(C)CC3)cc(C)c2c1	4	8
COc1ccc2c(c1)c(=O)oc1c(C)c(OCc3cc(C(=O)O)oc3C)ccc12	1	116
Cc1cc(C)c(C(=O)NNC(=O)c2cccnc2)c(C)c1	/	56*
Cc1cc(C)c2c(CC(=O)O)coc2c1	/	2
Cc1nnc(SCC(=O)N(Cc2ccccc2)C(C)C)n1-c1ccccc1	/	23
COc1cccc(CC(=O)N2CCC(n3nccc3NC(=O)C3CCOC3)CC2)c1 (stereo not drawn)	/	45
CN1CCN(S(=O)(=O)c2cccc(C(=O)NCc3ccccc3Cl)c2)CC1	-3	-3
Cc1cccc(CC(Cc2nc3ccccc3[nH]2)c2nc3ccccc3[nH]2)c1 (stereo not drawn)	-2	-12
COC(=O)Cn1c2ccc(OC)cc2c2nc(C)sc21	/	9
CCOc1ccc(C(=O)Nc2ccccc2CC)cc1[N+](=O)[O-]	10	-8
CN(C)S(=O)(=O)N1CCC(Oc2ccc(C(=O)NCC(C)(C)CO)cc2)CC1	-1	34
O=C(NCc1ccccc1Cl)/C(=C\c1cccnc1)NC(=O)c1ccccc1	/	58*
